This is part of a sample that, as a whole, favours compounds with a hit. Of some 83,000 tested, about 20% had one in any assay.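 The endpoint reported here, percent growth, reads 100 for growth as untreated, 0 for no net growth and -100 for all cells dead.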 Unmarked numbers belong to inactive results. Calls of active or inactive are those of the source. Rule for the calls: active = growth percent below 10; inactive = the rest.
Legend:
Test in all cases: NCI-60 one-dose screen, 48 h (100 = growth as untreated, 0 = no growth, -100 = all killed)
Conditions in all cases: 10 µM
NCI-H23 lung = test system: NCI-H23 lung
NCI-H322M lung = test system: NCI-H322M lung
HOP-62 NSCLC = test system: HOP-62 NSCLC
NCI-H460 lung = test system: NCI-H460 lung
HOP-92 NSCLC = test system: HOP-92 NSCLC
NCI-H522 lung = test system: NCI-H522 lung
A549/ATCC NSCLC = test system: A549/ATCC NSCLC
786-0 renal = test system: 786-0 renal
COLO 205 colon = test system: COLO 205 colon
DU-145 prostate = test system: DU-145 prostate
K-562 leukemia = test system: K-562 leukemia
MALME-3M melanoma = test system: MALME-3M melanoma
MDA-MB-231 breast = test system: MDA-MB-231 breast
RXF 393 renal = test system: RXF 393 renal
SF-268 CNS = test system: SF-268 CNS
SF-295 CNS = test system: SF-295 CNS
SF-539 CNS = test system: SF-539 CNS
UACC-257 melanoma = test system: UACC-257 melanoma
M14 melanoma = test system: M14 melanoma

Which growth (NCI-H23 lung) does the source give for `COc1ccc(-c2cc3c(nn2)-c2ccccc2C3=O)cc1` here?
Its growth is 68.5%.

And the growth (NCI-H322M lung)?
Its growth is 65.6%.

What about the growth (HOP-62 NSCLC) of the same compound?
The growth was -14.4% (active).

And the growth (NCI-H460 lung)?
Its growth is 15.1%.

And the growth (HOP-92 NSCLC)?
Its growth is 98.3%.

And the growth (NCI-H522 lung)?
Its growth is 26.4%.

And the growth (A549/ATCC NSCLC)?
The growth was 2.29% (active).

And the growth (786-0 renal)?
The growth was 25.8%.

And the growth (COLO 205 colon)?
The growth was 42.3%.

And the growth (DU-145 prostate)?
The growth was 21.2%.

And the growth (K-562 leukemia)?
Its growth is 21.9%.

And the growth (MALME-3M melanoma)?
Its growth is -21.1% (active).

And the growth (MDA-MB-231 breast)?
Its growth is 59.5%.

What about the growth (RXF 393 renal) of the same compound?
The growth was 71.8%.

What about the growth (SF-268 CNS) of the same compound?
Its growth is 39.1%.

What about the growth (SF-295 CNS) of the same compound?
Its growth is -40.7% (active).

What about the growth (SF-539 CNS) of the same compound?
Its growth is 82.1%.

What about the growth (UACC-257 melanoma) of the same compound?
The growth was 69.6%.

And the growth (M14 melanoma)?
Its growth is 42.9%.

What does the source list for `OCC(O)C(O)C(O)C(O)/C=N/O` (centres undefined)?
growth (NCI-H23 lung): 101%; growth (NCI-H322M lung): 103%; growth (HOP-62 NSCLC): 83.5%; growth (NCI-H460 lung): 99.8%; growth (HOP-92 NSCLC): 74.8%; growth (NCI-H522 lung): 94.9%; growth (A549/ATCC NSCLC): 60.9%; growth (786-0 renal): 96.8%; growth (COLO 205 colon): 112%; growth (DU-145 prostate): 108%; growth (K-562 leukemia): 111%; growth (MALME-3M melanoma): 110%; growth (MDA-MB-231 breast): 97.5%; growth (RXF 393 renal): 98.9%; growth (SF-268 CNS): 98%; growth (SF-295 CNS): 105%; growth (SF-539 CNS): 106%; growth (UACC-257 melanoma): 62.3%; growth (M14 melanoma): 94.7%

For `CCCC(C)OCC(=O)O` (centres undefined), which growth (NCI-H23 lung) is on record?
Its growth is 109%.

What about the growth (NCI-H322M lung) of the same compound?
The growth was 96.8%.

And the growth (HOP-62 NSCLC)?
Its growth is 111%.

And the growth (NCI-H460 lung)?
Its growth is 103%.

What about the growth (HOP-92 NSCLC) of the same compound?
The growth was 76.6%.

What about the growth (NCI-H522 lung) of the same compound?
The growth was 101%.

And the growth (A549/ATCC NSCLC)?
The growth was 93.9%.

And the growth (786-0 renal)?
Its growth is 107%.

And the growth (COLO 205 colon)?
Its growth is 108%.

And the growth (DU-145 prostate)?
The growth was 106%.

What about the growth (K-562 leukemia) of the same compound?
Its growth is 112%.

What about the growth (MALME-3M melanoma) of the same compound?
Its growth is 90.7%.

And the growth (MDA-MB-231 breast)?
Its growth is 105%.

What about the growth (RXF 393 renal) of the same compound?
Its growth is 96.4%.

What about the growth (SF-268 CNS) of the same compound?
The growth was 99.2%.

What about the growth (SF-295 CNS) of the same compound?
Its growth is 98.5%.

And the growth (SF-539 CNS)?
Its growth is 102%.

And the growth (UACC-257 melanoma)?
Its growth is 90.2%.

What about the growth (M14 melanoma) of the same compound?
Its growth is 106%.

With `O=[N+]([O-])c1ccccc1N=Nc1ccc(O)cc1O` as the compound, how does the growth (NCI-H23 lung) read?
Its growth is 103%.

What about the growth (NCI-H322M lung) of the same compound?
The growth was 107%.

And the growth (HOP-62 NSCLC)?
Its growth is 106%.

And the growth (NCI-H460 lung)?
The growth was 115%.

And the growth (A549/ATCC NSCLC)?
Its growth is 106%.

And the growth (786-0 renal)?
Its growth is 108%.

And the growth (COLO 205 colon)?
Its growth is 102%.

And the growth (DU-145 prostate)?
The growth was 117%.

And the growth (K-562 leukemia)?
The growth was 120%.

What about the growth (MALME-3M melanoma) of the same compound?
Its growth is 109%.

What about the growth (MDA-MB-231 breast) of the same compound?
Its growth is 119%.

And the growth (RXF 393 renal)?
The growth was 121%.

What about the growth (SF-268 CNS) of the same compound?
Its growth is 118%.

What about the growth (SF-295 CNS) of the same compound?
Its growth is 107%.

What about the growth (SF-539 CNS) of the same compound?
Its growth is 113%.

And the growth (UACC-257 melanoma)?
The growth was 103%.

What about the growth (M14 melanoma) of the same compound?
Its growth is 110%.

Which growth (NCI-H23 lung) does the source give for `O=[N+]([O-])c1cccc(N=Nc2ccc(O)cc2O)c1` here?
Its growth is 74.3%.

And the growth (NCI-H322M lung)?
The growth was 95.9%.

And the growth (HOP-62 NSCLC)?
The growth was 103%.

What about the growth (NCI-H460 lung) of the same compound?
Its growth is 91.6%.

And the growth (NCI-H522 lung)?
The growth was -11.1% (active).

What about the growth (A549/ATCC NSCLC) of the same compound?
The growth was 93.6%.

What about the growth (786-0 renal) of the same compound?
Its growth is 74%.

And the growth (COLO 205 colon)?
The growth was 92.2%.

And the growth (DU-145 prostate)?
Its growth is 95.2%.

And the growth (K-562 leukemia)?
The growth was 17.7%.

What about the growth (MALME-3M melanoma) of the same compound?
The growth was 65.8%.

And the growth (MDA-MB-231 breast)?
Its growth is 76.5%.

And the growth (RXF 393 renal)?
Its growth is 83.5%.

What about the growth (SF-268 CNS) of the same compound?
The growth was 83.4%.

And the growth (SF-295 CNS)?
The growth was 95.7%.

What about the growth (SF-539 CNS) of the same compound?
Its growth is 89.7%.

What about the growth (UACC-257 melanoma) of the same compound?
The growth was 72.5%.

And the growth (M14 melanoma)?
The growth was 97%.

With `O=[N+]([O-])c1ccc(S(=O)(=O)NN=C2CCCCC2)cc1` as the compound, how does the growth (NCI-H23 lung) read?
Its growth is 104%.

What about the growth (NCI-H322M lung) of the same compound?
Its growth is 108%.

What about the growth (NCI-H460 lung) of the same compound?
Its growth is 121%.

What about the growth (HOP-92 NSCLC) of the same compound?
The growth was 96.7%.

And the growth (A549/ATCC NSCLC)?
Its growth is 93.9%.

And the growth (786-0 renal)?
Its growth is 103%.

And the growth (COLO 205 colon)?
Its growth is 102%.

And the growth (DU-145 prostate)?
Its growth is 121%.

And the growth (K-562 leukemia)?
The growth was 111%.

What about the growth (MALME-3M melanoma) of the same compound?
Its growth is 101%.

And the growth (MDA-MB-231 breast)?
The growth was 108%.

What about the growth (RXF 393 renal) of the same compound?
The growth was 117%.

What about the growth (SF-268 CNS) of the same compound?
Its growth is 116%.

And the growth (SF-295 CNS)?
The growth was 97.8%.

And the growth (SF-539 CNS)?
The growth was 109%.

What about the growth (UACC-257 melanoma) of the same compound?
Its growth is 95.6%.

What about the growth (M14 melanoma) of the same compound?
The growth was 106%.

Which growth (NCI-H23 lung) does the source give for `CC(=Nc1ccccc1)C1=C(O)C(Cc2cccc(F)c2)NC1=O` (centres undefined) here?
The growth was 17.1%.

And the growth (NCI-H322M lung)?
The growth was 31.8%.

And the growth (HOP-62 NSCLC)?
Its growth is 28.9%.

And the growth (NCI-H460 lung)?
The growth was 6.19% (active).

What about the growth (HOP-92 NSCLC) of the same compound?
The growth was 41.2%.

What about the growth (NCI-H522 lung) of the same compound?
The growth was -34.5% (active).

What about the growth (A549/ATCC NSCLC) of the same compound?
The growth was 14.3%.

And the growth (786-0 renal)?
The growth was 15.3%.

And the growth (COLO 205 colon)?
Its growth is -55.5% (active).

And the growth (DU-145 prostate)?
The growth was -37.9% (active).

What about the growth (K-562 leukemia) of the same compound?
The growth was 5.47% (active).

What about the growth (MALME-3M melanoma) of the same compound?
The growth was 39.8%.

And the growth (MDA-MB-231 breast)?
Its growth is 25.9%.

And the growth (RXF 393 renal)?
Its growth is 41.7%.

And the growth (SF-268 CNS)?
Its growth is 31.1%.

And the growth (SF-295 CNS)?
The growth was -5.61% (active).

And the growth (SF-539 CNS)?
The growth was -17.5% (active).

What about the growth (UACC-257 melanoma) of the same compound?
Its growth is 40.6%.

What about the growth (M14 melanoma) of the same compound?
The growth was 7.5% (active).

What does the source list for `CC1C(=O)c2ccccc2CC1C(=O)O` (centres undefined)?
growth (NCI-H23 lung): 96.8%; growth (NCI-H322M lung): 99.5%; growth (HOP-62 NSCLC): 105%; growth (NCI-H460 lung): 122%; growth (HOP-92 NSCLC): 101%; growth (A549/ATCC NSCLC): 93.8%; growth (786-0 renal): 110%; growth (COLO 205 colon): 105%; growth (DU-145 prostate): 135%; growth (K-562 leukemia): 103%; growth (MDA-MB-231 breast): 109%; growth (RXF 393 renal): 120%; growth (SF-268 CNS): 130%; growth (SF-539 CNS): 101%; growth (UACC-257 melanoma): 92.8%; growth (M14 melanoma): 113%

With `O=[N+]([O-])c1ccc(N=Nc2ccc(O)c3ccccc23)cc1` as the compound, how does the growth (NCI-H23 lung) read?
The growth was 6.51% (active).

What about the growth (NCI-H322M lung) of the same compound?
Its growth is 79.3%.

And the growth (HOP-62 NSCLC)?
Its growth is 75.2%.

What about the growth (NCI-H460 lung) of the same compound?
Its growth is 30.9%.

What about the growth (NCI-H522 lung) of the same compound?
The growth was -14.2% (active).

What about the growth (A549/ATCC NSCLC) of the same compound?
Its growth is 71.1%.

And the growth (COLO 205 colon)?
The growth was 88.5%.

And the growth (DU-145 prostate)?
Its growth is 66.9%.

What about the growth (K-562 leukemia) of the same compound?
Its growth is 22.1%.

What about the growth (MALME-3M melanoma) of the same compound?
The growth was 57.8%.

What about the growth (MDA-MB-231 breast) of the same compound?
Its growth is 36.8%.

And the growth (RXF 393 renal)?
Its growth is 60.1%.

What about the growth (SF-268 CNS) of the same compound?
The growth was 45.9%.

And the growth (SF-539 CNS)?
The growth was 75.4%.

And the growth (UACC-257 melanoma)?
The growth was 17%.

Source: PubChem BioAssay (NCI)
